Test results published in PubChem BioAssay AID2685 (National Center for Advancing Translational Sciences (NCATS), 2010).
About 2,100 (0.66%) of roughly 320,000 compounds were called active. About 53% were inconclusive and are not listed. The sample holds actives, similar compounds and a random draw of the others, so the mix is not that of the screen. The call rests on the fitted dose curve; in most records, active means well fitted inhibition curve with a large enough effect in the signal ratio, with a control signal flat (not every such curve was filed as active); inconclusive means small, poorly fitted or top-dose-only effect, or effect the other way, or a change in a side signal; inactive means flat fitted curve, though single readings scatter; the % refers to the signal ratio.

Assay: qHTS Assay for Lipid Storage Modulators in Drosophila S3 Cells;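 on cell number change: cells counted by Cell Tracker Red CMTPX staining in the red channel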; on lipid storage change, negative = inhibition: on the % scale 0 is the no-effect control and ±100 the full control effect
Details: BODIPY lipid droplet fluorescence, 18-24 h, cells fed with added oleic acid; cell number change: measured here: cell count max response; series mostly up to 46.1 µM; lipid storage change, negative = inhibition: at the top concentration
Outline: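 Drosophila S3 cells got compounds at several concentrations plus oleic acid (400 uM solution). Laser-scanning cytometry with 488 nm excitation read lipid droplets at 500-530 nm and cells at 575-640 nm. Percent activity was relative to 20 uM Triacsin C.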
Potency means the concentration at half of the fitted maximal effect.

Compound	lipid storage change, negative = inhibition	cell number change	outcome	Potency
COC(=O)C1(CCSC)NC(c2ccc(O)cc2)C2C(=O)N(c3ccc4c(c3)OCCO4)C(=O)C21 (configuration not stated)	9.79% (inactive)	9.07%		
CCOC(=O)C1(CC2CC2)CCN(C(=O)c2cc(C3CC3)nc3ccccc23)CC1		-20.4%		25.9 µM (active)
CCOc1ccc(/C=C2\SC(=S)N(CCC(=O)Nc3ccc(C(=O)O)cc3)C2=O)cc1		8.29%	inactive	
CC(C)CC(NC(=O)C(NC(=O)OC(C)(C)C)C(C)C)C(N)=O (configuration not stated)	25.3% (inactive)	1.19%		
CCN(CC)C(=O)C(Oc1ccc(S(=O)(=O)N2CCCC2)cc1[N+](=O)[O-])c1ccccc1 (configuration not stated)	-2.31% (inactive)	3.42%		
CCOC(=O)C1CCN(Cc2nnc(-c3ccccc3C)o2)CC1	0.348% (inactive)	14.7%		
COc1cc(NC(=O)Cc2ccccc2)ccc1NC(=O)c1ccccc1		5.29%		23.1 µM (active)
CCCCCCSc1cccc(-c2nc3cc(C)ccn3c2NC2CCCCC2)c1	-7.42% (inactive)	-11.8%		
O=C(COC(=O)c1ccco1)c1ccc(S(=O)(=O)N2CCCCC2)cc1	-15.9% (inactive)	-13.5%		
O=C(Nc1nc2c(Cl)cccc2s1)c1ccc([N+](=O)[O-])o1		-16.1%		11.6 µM (active)
CCOC(=O)N1CCN(C(=O)c2oc3ccc(S(=O)(=O)N4CCCCC4)cc3c2C)CC1	14% (inactive)			
COC(=O)[C@H]1C2CCC(C(=O)OC)(CC2)[C@H]1C(=O)OC		-5.5%		1.3 µM (active)
CC1(C)c2[nH]c3ccccc3c2C[C@H]2C(=O)N(CCCO)CC(=O)N21	-9.62% (inactive)	7.32%		
CC(C)(C)NC(=O)NC12CC3CC(CC(C3)C1)C2	7.75% (inactive)	0.331%		
COc1cccc(C(=O)NC23CC4CC(CC(C4)C2)C3)c1	15.8% (inactive)	26.5%		
Cc1cc(C)c(NC(=O)c2cc(C(=O)O)ccc2C(=O)O)c([N+](=O)[O-])c1	2.67% (inactive)	2.4%		
O=C(Cc1ccccc1)N/N=C/c1ccc[nH]1	1.93% (inactive)	7.79%		
Cc1nc2ccccn2c1C(=O)N/N=C/c1ccccc1	-11.4% (inactive)	9.24%		
CCCCCCCCOC(=O)C[N+](C)(C)C/C=C(/C)Cl	9.71% (inactive)	5.17%		
COc1ccc(CNC(=O)CSc2nccn(-c3ccc(F)c(F)c3)c2=O)cc1	-25.5% [at 0.0737 µM] (inactive)	17.2%		
COc1ccc(C(NC(=O)C(C)(C)C)NC(=O)C(C)(C)C)cc1	1.97% (inactive)	-2.15%		
O=C(CSc1nc2ccccc2[nH]1)NCC1CCCO1 (configuration not stated)	-1.44% (inactive)	1.54%		
COc1ccc(NC2=NC3(CCCCC3)N=C(N)N2)cc1	-9.8% (inactive)	-9.76%		
O=C(Nc1cc2c(cc1Br)OCCO2)c1cccnc1	29.5% (inactive)	-16.4%		

Compound	lipid storage change, negative = inhibition	cell number change	outcome	Potency
CC[n+]1c(C)sc2cc(C)ccc21	-0.992% (inactive)	-15.5%		
N#C/C(=C\c1ccc(-c2ccccc2C(=O)O)o1)c1nc2ccccc2[nH]1		-1.22%	inactive	
COc1cccc(CNS(=O)(=O)c2ccc3c(c2)CC(C)N3C(=O)C2CC2)c1 (configuration not stated)		-26.9%		11.6 µM (active)
CCCCC[n+]1ccn(C2=C([O-])c3ccccc3C(=O)/C2=N\S(=O)(=O)c2ccc(Br)cc2)c1	-3.49% (inactive)			
COC(c1ccccc1)c1nnc(CCC(=O)N2CCCCCCC2)o1 (configuration not stated)	11.6% (inactive)	7.76%		
CCOC(=O)CN1C(=O)C2(OCCCO2)c2ccccc21				23.1 µM (active)
CC(=O)C1=NN(c2ccc(Cl)cc2)C(c2ccc3c(c2)OCO3)N(C(C)=O)N1C (configuration not stated)	10.1% (inactive)	4.72%		
CC(C)Oc1cccc(C(=O)N2CCCC2)c1	-2.89% (inactive)	0.879%		
O=C(Nn1cnc2ccccc2c1=O)c1ccccc1F		-5%	inactive	
CN(CCNC(=O)c1cn(C)c2ccc(S(=O)(=O)N3CCCC3)cc2c1=O)CCc1ccccc1	22.9% (inactive)			
CCOC(=O)C1=C(Nc2ccc(Br)cc2)CC(C)(O)C(C(=O)OCC)C1c1ccccc1 (configuration not stated)	-2.2% (inactive)	1.29%		
COC(=O)CN1C(=O)N/C(=C/c2ccc(OC)cc2)C1=O	-9.61% (inactive)	-7.72%		
CCOC(=O)COc1ccc(C)cc1-c1ccno1			inactive	
CCCCC(CC)CNC(=O)C(Cc1ccccc1)NS(=O)(=O)c1ccc2c(c1)CCC(=O)N2 (configuration not stated)	0.0744% (inactive)	9.41%		
Cc1ccc(S(=O)(=O)N2CCCCC2)cc1C(=O)N1CCN(c2ccccn2)CC1	7.29% (inactive)			
COc1ccc(-n2nc(C(=O)NCC(=O)NCCCN3CCOCC3)c3ccccc3c2=O)cc1	19.1% (inactive)	-8.11%		
Cc1ccc(N(Cc2ccccc2)C(=O)c2cccc(S(=O)(=O)N3CCN(C)CC3)c2)cc1		-1.81%	inactive	
CCc1ccccc1NC(=O)CSc1nnc(Cn2cnc3ccccc32)o1	-1.44% (inactive)	-13.9%		
COc1ccc(C(=O)Nc2nc(-c3ccccc3)c(C(C)=O)s2)c(OC)c1	-6.74% (inactive)	-8.6%		
O=C(OCc1ccc(Cl)cc1)c1cnccn1		23.8%		7.31 µM (active)
O=C(O)C1CC1C(=O)N1CCN(c2ccc(Cl)c(Cl)c2)CC1 (configuration not stated)	3.52% (inactive)	16.3%		
CCN(CC)C1CCN(Cc2cn[nH]c2-c2ccc(OC)c(F)c2)C1 (configuration not stated)	5.24% (inactive)	7.18%		
O=C1OC(C(=O)Nc2nccs2)Cc2ccccc21 (configuration not stated)			inactive	
